In the supplement of paper PMC8728848:
This excerpt belongs to a sample that is enriched for the strongest signals.

How the values were obtained:
Assay in all cases: glycan array binding signal (z-score within array); higher = stronger binding
Conditions in all cases: glycan notation: IUPAC condensed, linker removed
[1] = target: Fuc(a1-2)Gal(b1-3)GlcNAc(b1-3)[Fuc(a1-2)Gal(b1-3)GlcNAc(b1-6)]GalNAc
Summary of the method: (§1)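 The binding signal is a Z-score computed within each array and averaged over linkers. Arrays of the same protein sequence at different concentrations or buffers were also averaged together. Data originate from 3228 arrays in the Consortium for Functional Glycomics database, kept only where the protein sequence was available.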

[2] = target: Fuc(a1-2)Gal(b1-3)[Fuc(a1-4)]GlcNAc(b1-3)[Gal(b1-4)GlcNAc(b1-6)]Gal(b1-4)Glc
Summary of the method: as §1

[3] = target: Fuc(a1-2)Gal(b1-4)Fuc(a1-3)]GlcNAc(b1-2)Man(a1-3)[Fuc(a1-2)Gal(b1-4)[Fuc(a1-3)]GlcNAc(b1-2)Man(a1-6)]Man(b1-4)GlcNAc(b1-4)GlcNAc
Summary of the method: as §1

[4] = target: Fuc(a1-2)Gal(b1-4)[Fuc(a1-3)]GlcNAc
Summary of the method: as §1

[5] = target: Fuc(a1-2)Gal(b1-4)[Fuc(a1-3)]GlcNAc(b1-3)Gal(b1-4)[Fuc(a1-3)]GlcNAc(b1-3)Gal(b1-4)[Fuc(a1-3)]GlcNAc
Summary of the method: as §1

[6] = target: Fuc(a1-2)[Gal(a1-3)]Gal(b1-3)GlcNAc(b1-2)Man(a1-3)[Fuc(a1-2)[Gal(a1-3)]Gal(b1-3)GlcNAc(b1-2)Man(a1-6)]Man(b1-4)GlcNAc(b1-4)[Fuc(a1-6)]GlcNAc
Summary of the method: as §1

[7] = target: Fuc(a1-2)[Gal(a1-3)]Gal(b1-4)Glc
Summary of the method: as §1

[8] = target: Fuc(a1-2)[Gal(a1-3)]Gal(b1-4)GlcNAc(b1-3)GalNAc
Summary of the method: as §1

[9] = target: Fuc(a1-2)[Gal(a1-3)]Gal(b1-4)GlcNAc(b1-6)GalNAc
Summary of the method: as §1

[10] = target: Fuc(a1-2)[GalNAc(a1-3)]Gal(b1-4)GlcNAc(b1-2)Man(a1-3)[Fuc(a1-2)[GalNAc(a1-3)]Gal(b1-4)GlcNAc(b1-2)Man(a1-6)]Man(b1-4)GlcNAc(b1-4)[Fuc(a1-6)]GlcNAc
Summary of the method: as §1

[11] = target: Gal(b1-3)GlcNAc(b1-2)[Gal(b1-3)GlcNAc(b1-6)]Man(a1-6)[Gal(b1-3)GlcNAc(b1-2)Man(a1-3)]Man(b1-4)GlcNAc(b1-4)GlcNAc
Summary of the method: as §1

[12] = target: Gal(b1-3)GlcNAc(b1-3)Gal(b1-4)GlcNAc(b1-6)[Gal(b1-3)GlcNAc(b1-3)]Gal(b1-4)Glc
Summary of the method: as §1

[13] = target: Gal(b1-3)[Fuc(a1-4)]GlcNAc(b1-2)Man
Summary of the method: as §1

[14] = target: Gal(b1-4)GlcNAc(b1-2)[Gal(b1-4)GlcNAc(b1-6)]Man(a1-6)[Gal(b1-4)GlcNAc(b1-2)Man(a1-3)]Man(b1-4)GlcNAc(b1-4)[Fuc(a1-6)]GlcNAc
Summary of the method: as §1

[15] = target: Gal(b1-4)GlcNAc(b1-3)Gal(b1-4)GlcNAc(b1-2)Man(a1-3)[Gal(b1-4)GlcNAc(b1-3)Gal(b1-4)GlcNAc(b1-2)Man(a1-6)]Man(b1-4)GlcNAc(b1-4)[Fuc(a1-6)]GlcNAc
Summary of the method: as §1

[16] = target: Gal(b1-4)GlcNAc(b1-3)Gal(b1-4)GlcNAc(b1-3)Gal(b1-4)GlcNAc(b1-3)Gal(b1-4)GlcNAc(b1-2)Man(a1-3)[Gal(b1-4)GlcNAc(b1-3)Gal(b1-4)GlcNAc(b1-3)Gal(b1-4)GlcNAc(b1-3)Gal(b1-4)GlcNAc(b1-2)Man(a1-6)]Man(b1-4)GlcNAc(b1-4)GlcNAc
Summary of the method: as §1

[17] = target: Gal(b1-4)GlcNAc(b1-3)Gal(b1-4)GlcNAc(b1-3)Gal(b1-4)GlcNAc(b1-3)Gal(b1-4)GlcNAc(b1-3)Gal(b1-4)GlcNAc(b1-2)Man(a1-3)[Gal(b1-4)GlcNAc(b1-3)Gal(b1-4)GlcNAc(b1-3)Gal(b1-4)GlcNAc(b1-3)Gal(b1-4)GlcNAc(b1-3)Gal(b1-4)GlcNAc(b1-2)Man(a1-6)]Man(b1-4)GlcNAc(b1-4)GlcNAc
Summary of the method: as §1

[18] = target: Gal(b1-4)GlcNAc(b1-3)Gal(b1-4)GlcNAc(b1-3)[Gal(b1-4)GlcNAc(b1-3)Gal(b1-4)GlcNAc(b1-6)]GalNAc
Summary of the method: as §1

Gal3S(b1-3)GlcNAc = target: Gal3S(b1-3)GlcNAc
Summary of the method: as §1

[19] = target: Gal3S(b1-4)[Fuc(a1-3)]Glc6S
Summary of the method: as §1

[20] = target: GalNAc(b1-4)GlcNAc(b1-2)Man(a1-3)[GalNAc(b1-4)GlcNAc(b1-2)Man(a1-6)]Man(b1-4)GlcNAc(b1-4)GlcNAc
Summary of the method: as §1

GlcA(b1-3)GlcNAc = target: GlcA(b1-3)GlcNAc
Summary of the method: as §1

[21] = target: GlcNAc(b1-3)Gal(b1-4)GlcNAc(b1-3)Gal(b1-4)GlcNAc(b1-2)Man(a1-3)[GlcNAc(b1-3)Gal(b1-4)GlcNAc(b1-3)Gal(b1-4)GlcNAc(b1-2)Man(a1-6)]Man(b1-4)GlcNAc(b1-4)[Fuc(a1-6)]GlcNAc
Summary of the method: as §1

[22] = target: GlcNAc(b1-3)Gal(b1-4)GlcNAc(b1-3)Gal(b1-4)GlcNAc(b1-3)Gal(b1-4)GlcNAc(b1-2)Man(a1-3)[GlcNAc(b1-3)Gal(b1-4)GlcNAc(b1-3)Gal(b1-4)GlcNAc(b1-3)Gal(b1-4)GlcNAc(b1-2)Man(a1-6)]Man(b1-4)GlcNAc(b1-4)GlcNAc
Summary of the method: as §1

[23] = target: GlcNAc6S(b1-3)Gal(b1-4)GlcNAc
Summary of the method: as §1

[24] = target: Man(a1-3)[Man(a1-6)]Man(a1-6)[Man(a1-2)Man(a1-3)]Man(b1-4)GlcNAc(b1-4)GlcNAc
Summary of the method: as §1

Man(a1-6)Man = target: Man(a1-6)Man
Summary of the method: as §1

[25] = target: Neu5Ac(a2-3)Gal(b1-4)GlcNAc(b1-2)Man(a1-3)[Neu5Ac(a2-6)Gal(b1-4)GlcNAc(b1-2)Man(a1-6)]Man(b1-4)GlcNAc(b1-4)GlcNAc
Summary of the method: as §1

[26] = target: Neu5Ac(a2-3)Gal(b1-4)GlcNAc(b1-2)[Neu5Ac(a2-3)Gal(b1-4)GlcNAc(b1-4)]Man(a1-3)[GlcNAc(b1-4)][Neu5Ac(a2-3)Gal(b1-4)GlcNAc(b1-2)[Neu5Ac(a2-3)Gal(b1-4)GlcNAc(b1-6)]Man(a1-6)]Man(b1-4)GlcNAc(b1-4)GlcNAc
Summary of the method: as §1

[27] = target: Neu5Ac(a2-3)Gal(b1-4)GlcNAc(b1-3)Gal(b1-4)GlcNAc(b1-3)Gal(b1-4)GlcNAc
Summary of the method: as §1

[28] = target: Neu5Ac(a2-3)Gal(b1-4)GlcNAc(b1-3)Gal(b1-4)[Fuc(a1-3)]GlcNAc
Summary of the method: as §1

[29] = target: Neu5Ac(a2-3)Gal(b1-4)GlcNAc6S
Summary of the method: as §1

[30] = target: Neu5Ac(a2-3)[GalNAc(b1-4)]Gal(b1-4)GlcNAc(b1-3)GalNAc
Summary of the method: as §1

[31] = target: Neu5Ac(a2-6)Gal(b1-4)GlcNAc(b1-3)Gal(b1-4)GlcNAc(b1-3)Gal(b1-4)GlcNAc(b1-2)Man(a1-3)[Neu5Ac(a2-6)Gal(b1-4)GlcNAc(b1-3)Gal(b1-4)GlcNAc(b1-3)Gal(b1-4)GlcNAc(b1-2)Man(a1-6)]GalNAc
Summary of the method: as §1

[32] = target: Neu5Ac(a2-6)Gal(b1-4)GlcNAc(b1-3)Gal(b1-4)GlcNAc(b1-3)[Neu5Ac(a2-6)Gal(b1-4)GlcNAc(b1-3)Gal(b1-4)GlcNAc(b1-6)]GalNAc
Summary of the method: as §1

[33] = target: Neu5Ac(a2-6)Gal(b1-4)GlcNAc(b1-6)GalNAc
Summary of the method: as §1

[34] = target: Neu5Ac(a2-6)Gal(b1-4)GlcNAc(b1-6)[Gal(b1-3)GlcNAc(b1-3)]Gal(b1-4)Glc
Summary of the method: as §1

[35] = target: Neu5Ac(a2-8)Neu5Ac(a2-3)Gal(b1-4)Glc
Summary of the method: as §1

[36] = target: Neu5Ac(a2-8)Neu5Ac(a2-8)Neu5Ac(a2-3)Gal(b1-4)Glc
Summary of the method: as §1

[37] = target: Neu5Ac9Ac(a2-3)Gal(b1-4)GlcNAc
Summary of the method: as §1

[38] = target: Neu5Gc(a2-8)Neu5Gc(a2-3)Gal(b1-4)GlcNAc
Summary of the method: as §1

B1: Protein L(B1-B4) (Finegoldia magna), Q51912 (protein)
chain: KEETPETPETDSEEEVTIKANLIFANGSTQTAEFKGTFEKATSEAYAYADTLKKDNGEYTVDVADKGYTLNIKFAGKEKTPEEPKEEVTIKANLIYADGKTQTAEFKGTFEEATAEAYRYADALKKDNGEYTVDVADKGYTLNIKFAGKEKTPEEPKEEVTIKANLIYADGKTQTAEFKGTFEEATAEAYRYADLLAKENGKYTVDVADKGYTLNIKFAGKEKTPEEPKEEVTIKANLIYADGKTQTAEFKGTFAEATAEAYRYADLLAKENGKYTADLEDGGYTINIRFAG
- glycan array binding signal (z-score) [1]: 2.77
- glycan array binding signal (z-score) [2]: -0.528
- glycan array binding signal (z-score) [3]: 1.7
- glycan array binding signal (z-score) [4]: -0.142
- glycan array binding signal (z-score) [5]: 0.159
- glycan array binding signal (z-score) [6]: 3.09
- glycan array binding signal (z-score) [7]: 0.047
- glycan array binding signal (z-score) [8]: 3.09
- glycan array binding signal (z-score) [9]: -0.474
- glycan array binding signal (z-score) [10]: 2.95
- glycan array binding signal (z-score) [11]: 0.177
- glycan array binding signal (z-score) [12]: -0.192
- glycan array binding signal (z-score) [13]: 1.5
- glycan array binding signal (z-score) [14]: 2.92
- glycan array binding signal (z-score) [15]: 0.486
- glycan array binding signal (z-score) [16]: 2.06
- glycan array binding signal (z-score) [17]: 0.528
- glycan array binding signal (z-score) [18]: 4.22
- glycan array binding signal (z-score) (Gal3S(b1-3)GlcNAc): -0.911
- glycan array binding signal (z-score) [19]: 2.28
- glycan array binding signal (z-score) [20]: 1.49
- glycan array binding signal (z-score) (GlcA(b1-3)GlcNAc): -0.785
- glycan array binding signal (z-score) [21]: 3.07
- glycan array binding signal (z-score) [22]: 1.06
- glycan array binding signal (z-score) [23]: -0.336
- glycan array binding signal (z-score) [24]: 2.94
- glycan array binding signal (z-score) (Man(a1-6)Man): -0.159
- glycan array binding signal (z-score) [25]: -1.02
- glycan array binding signal (z-score) [26]: -0.913
- glycan array binding signal (z-score) [27]: -1.05
- glycan array binding signal (z-score) [28]: -0.359
- glycan array binding signal (z-score) [29]: -0.92
- glycan array binding signal (z-score) [30]: 0.809
- glycan array binding signal (z-score) [31]: 3.91
- glycan array binding signal (z-score) [32]: 2.86
- glycan array binding signal (z-score) [33]: 3.08
- glycan array binding signal (z-score) [34]: -0.606
- glycan array binding signal (z-score) [35]: -1.15
- glycan array binding signal (z-score) [36]: 0.487
- glycan array binding signal (z-score) [37]: 0.223
- glycan array binding signal (z-score) [38]: -1.03
